Here are results for 18 molecules from PubChem BioAssay (EPA / NIEHS).

Inconclusive results are not listed. Calls of active or inactive are those of the source. How the source made its calls: active means hit-call score of the fitted dose curve at least 0.9, where 1 is the maximum; inconclusive means response in the unintended direction; inactive means score below 0.9.

Chain of human Peripheral-type Benzodiazepine Receptor (PBR), TSPO (gene 706) (P30536 whole entry, looked up): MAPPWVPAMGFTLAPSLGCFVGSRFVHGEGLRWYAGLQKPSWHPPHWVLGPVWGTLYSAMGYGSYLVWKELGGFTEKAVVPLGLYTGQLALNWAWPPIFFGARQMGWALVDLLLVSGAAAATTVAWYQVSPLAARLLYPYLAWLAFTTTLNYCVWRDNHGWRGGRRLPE

The assay addresses human Peripheral-type Benzodiazepine Receptor (PBR), TSPO (gene 706) (UniProt P30536). Put plainly: NVS_MP_hPBR: NovaScreen (NVS) Membrane Protein Assay for human Peripheral-type Benzodiazepine Receptor (PBR) (AID 2283331). As for the experimental part: NVS_MP_hPBR is a biochemical, single-readout assay that uses extracted gene-proteins from Human colonic cell membranes in a tissue-based cell-free assay. Measurements were taken 1 hour after chemical dosing in a 48-well plate.NVS_MP_hPBR is one of one assay component(s) measured or calculated from the NVS_MP_hPBR assay. It is designed to make measurements of radioligand binding, a form of binding reporter, as detected with scintillation counting signals by Filter-based radiodetection technology.Data from the assay component NVS_MP_hPBR was analyzed into 1 assay endpoint. This assay endpoint, NVS_MP_hPBR, was analyzed in the positive analysis fitting direction relative to DMSO as the negative control and baseline of activity. Using a type of binding reporter, loss-of-signal activity can be used to understand changes in the binding as they relate to the gene TSPO. Furthermore, this assay endpoint can be referred to as a primary readout, because the performed assay has only produced 1 assay endpoint. To generalize the intended target to other relatable targets, this assay endpoint is annotated to the transporter intended target family, where the subfamily is cholesterol transporter.
Binding assays used specific radioligands (tritiated, iodinated) with non-radioactive competitive displacement ligands in agonist or antagonist protocols (as indicated) and various reference compounds and inhibitors to titrate specific binding to receptors and transporters. Most enzyme assays (CYPs, kinases, phosphatases, proteases, HDACs) used recombinant protein and specific substrates (fluorescence mostly, some colorimetric and radioactive) and inhibitors, followed by a biochemical separation of substrate and product. All assays for the biochemical HTS were initially run in duplicate at a single concentration (10 uM for CYP450 assays and 25 uM for all others). […] Each assay was run with positive and negative controls, and concurrent controls on every plate. The follow-up (secondary) screen tested active chemical-pairs in concentration series, as well as a few additional assays not tested in the primary screen, some selected negative inactives, and several cases re-run in the concentration series for confirmatory purposes.
As to `CC/C=C\C/C=C\C/C=C\CCCCCCCC(=O)OC`, the AC50 is 7.69 µM (active).
Same read-out and setting: the figure for `COc1ccc(-c2coc3cc(O)cc(O)c3c2=O)cc1` is 0.293 µM (active); for `CCCCNS(=O)(=O)c1ccc(C)cc1` it is 7.96 µM (active); for `COc1ccc(C(=O)/C(Br)=C\C(=O)O)cc1` it is 9.63 µM (active).
With `C=CCOC(=O)c1ccc(C(=O)OCC=C)c(C(=O)OCC=C)c1`, the AC50 was 9.19 µM (active).
With `O=C(O)c1cc(O)c2ccccc2c1O`, the half-maximal activity concentration (AC50) was 18 µM (active).
On the same count and under the same terms, as for `C=C1C[C@H]2[C@@H]3C=C(C)C4=CC(=O)CC[C@]4(C)[C@H]3CC[C@]2(C)[C@@]1(OC(C)=O)C(C)=O`, the figure is 0.732 µM (active); as for `COC(OC)(C(=O)c1ccccc1)c1ccccc1`, 21.9 µM (active).
On to `O=C(Oc1ccccc1)c1ccccc1C(=O)Oc1ccccc1`, for which the AC50 is 1.78 µM (active).
The same measure, in the same setting: the figure for `CCCCCCCOC(=O)c1ccc(O)cc1` is 2.98 µM (active); for `CN(C)c1ccc2nc3ccc(=[N+](C)C)cc-3sc2c1` it is 10.2 µM (active).
Still for that read-out and setting: as for `CCOC(=O)C1=NN(c2ccc(Cl)cc2Cl)C(C)(C(=O)OCC)C1` (stereo not drawn), the figure is 10.9 µM (active); as for `CC(Cl)COP(=O)(OCC(C)Cl)OCC(C)Cl` (stereo not drawn), 25 µM (active).
As to `C/C=C/C=C/CCCCCCCO`, the AC50 was 12.2 µM (active).
Still for that read-out and setting: as for `CCCCC/C=C\C/C=C\CCCCCCCC(=O)O`, the figure is 5.35 µM (active); as for `CCOC(=O)C1=NOC(c2ccccc2)(c2ccccc2)C1`, 8.19 µM (active); as for `O=C(OCc1ccccc1)c1ccc(O)cc1`, 6.36 µM (active).
With `CCCCNC(=S)NCCCC`, the result was inactive.
